Reference: article PMC8136818, “Evolving origin-of-transfer sequences on staphylococcal conjugative and mobilizable plasmids—who’s mimicking whom?”

T1: SmpO408 (Staphylococcus aureus M0408)
T1 chain: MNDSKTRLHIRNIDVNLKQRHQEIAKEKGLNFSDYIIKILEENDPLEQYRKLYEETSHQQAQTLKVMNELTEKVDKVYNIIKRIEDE

T2: SmpOSep (Staphylococcus epidermidis VCU120)
T2 chain: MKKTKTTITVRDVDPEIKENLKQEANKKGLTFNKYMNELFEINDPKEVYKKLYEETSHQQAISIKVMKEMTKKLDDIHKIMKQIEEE

B1: OT408 For/Rev_18 (dsDNA)
DNA 1: TAATAGGTGGCAAATTTCCCTTATGCTCTT
DNA 2: AAGAGCATAAGGGAAATTTGCCACCTATTA
B2: ossA408-1 (dsDNA)
DNA 1: ATATAGGCGCCTAATA
DNA 2: TATTAGGCGCCTATAT
B3: ossA408-2 (dsDNA)
DNA 1: TAATAGGCGCCTAATA
DNA 2: TATTAGGCGCCTATTA
B4: ossA408-3 (dsDNA)
DNA 1: TTTTAGGCGCCTAATA
DNA 2: TATTAGGCGCCTAAAA
B5: ossA408-4 (dsDNA)
DNA 1: TTAAAGGCGCCTAATA
DNA 2: TATTAGGCGCCTTTAA
B6: ossA408-5 (dsDNA)
DNA 1: TTATTGGCGCCTAATA
DNA 2: TATTAGGCGCCAATAA
B7: ossA408 G6C (dsDNA)
DNA 1: TTATACGCGCCTAATA
DNA 2: TATTAGGCGCGTATAA
B8: ossA408-7 (dsDNA)
DNA 1: TTATAGCCGCCTAATA
DNA 2: TATTAGGCGGCTATAA
B9: ossA408-8 (dsDNA)
DNA 1: TTATAGGGGCCTAATA
DNA 2: TATTAGGCCCCTATAA
B10: ossA408-9 (dsDNA)
DNA 1: TTATAGGCCCCTAATA
DNA 2: TATTAGGGGCCTATAA
B11: ossA408-10 (dsDNA)
DNA 1: TTATAGGCGGCTAATA
DNA 2: TATTAGCCGCCTATAA
B12: ossA408 C11G (dsDNA)
DNA 1: TTATAGGCGCGTAATA
DNA 2: TATTACGCGCCTATAA
B13: ossA408-12 (dsDNA)
DNA 1: TTATAGGCGCCAAATA
DNA 2: TATTTGGCGCCTATAA
B14: ossA408-13 (dsDNA)
DNA 1: TTATAGGCGCCTTATA
DNA 2: TATAAGGCGCCTATAA
B15: ossA408-14 (dsDNA)
DNA 1: TTATAGGCGCCTATTA
DNA 2: TAATAGGCGCCTATAA
B16: ossA408-15 (dsDNA)
DNA 1: TTATAGGCGCCTAAAA
DNA 2: TTTTAGGCGCCTATAA
B17: ossA408-16 (dsDNA)
DNA 1: TTATAGGCGCCTAATT
DNA 2: AATTAGGCGCCTATAA
B18: ossASep (dsDNA)
DNA 1: TTTGCATACATTTAAA
DNA 2: TTAAATGTATGCAAA
B19: ossBSep (dsDNA)
DNA 1: TAAATGTATGCATATT
DNA 2: AATATGCATACATTTA
B20: ossB49 (dsDNA)
DNA 1: CCGATGATAGCAAATT
DNA 2: AATTTGCTATCATCGG

Tests used:
SmpO408 = biological target: T1, SmpO408; assay: SPR (ReDCaT); 300 mM NaCl; 10 mM HEPES, 3 mM EDTA, 0.05% Tween 20, NaCl 150 mM (SmpO49 screens), 300 mM (SmpO45, SmpO408, SmpOUNa screens) or 250 mM (Table S4); pH and temperature not stated; protein 1 uM; high values mean tight binding; details: protein: recombinant; tags: His6-TEV, cleaved; chain copies: 4
In short: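 Tag-cleaved protein, expressed in E. coli BL21(DE3)pLysS and purified by nickel-affinity and size-exclusion chromatography, was screened on a Biacore T200 SA chip by reusable DNA capture. OriT oligonucleotides were captured at 1 μM on Fc2, with a control linker on Fc1. Protein at 1 μM was injected at 30 μl/min (60 s contact, 60 s dissociation) in 10 mM HEPES, 300 mM NaCl, 3 mM EDTA, 0.05% Tween 20. DNA binding is reported as %Rmax.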

SmpOSep = biological target: T2, SmpOSep; assay: SPR (ReDCaT); 250 mM NaCl; 10 mM HEPES, 3 mM EDTA, 0.05% Tween 20, NaCl 150 mM (SmpO49 screens), 300 mM (SmpO45, SmpO408, SmpOUNa screens) or 250 mM (Table S4); pH and temperature not stated; protein 1 uM; high values mean tight binding; details: protein: recombinant; tags: His6-TEV, cleaved; chain copies: 4

| Binder | binding signal (SmpO408) | binding signal (SmpOSep) |
| --- | --- | --- |
| B1 | 60.1 %Rmax |  |
| B2 | 67.4 ± 2.06 %Rmax |  |
| B3 | 65.7 ± 2.04 %Rmax |  |
| B4 | 64.4 ± 1.7 %Rmax |  |
| B5 | 69 ± 1.82 %Rmax |  |
| B6 | 67.9 ± 1.54 %Rmax |  |
| B7 | 35.5 ± 2.44 %Rmax |  |
| B8 | 49.8 ± 2.35 %Rmax |  |
| B9 | 7.62 ± 1.09 %Rmax |  |
| B10 | 6.86 ± 1.04 %Rmax |  |
| B11 | 48.1 ± 2.02 %Rmax |  |
| B12 | 34.5 ± 1.85 %Rmax |  |
| B13 | 68.3 ± 1.07 %Rmax |  |
| B14 | 63.9 ± 1.66 %Rmax |  |
| B15 | 63 ± 0.997 %Rmax |  |
| B16 | 63 ± 1.28 %Rmax |  |
| B17 | 65.1 ± 0.98 %Rmax |  |
| B18 |  | 18.8 %Rmax |
| B19 |  | 16.5 %Rmax |
| B20 |  | 0.6 %Rmax |
